Assay outcomes (PubChem BioAssay)
Shown are actives, neighbours in structure and some others; about 3.6% of the full set was active somewhere.
TRHR agonist = TRH receptor (human) agonism | actives 0.18% (n = 360,000) | TRHR cells, calcium flux fluo-8, FDSS agonist mode | P34981 | AID 493084 | activation, % at 2 µM; note: 0% is about no effect
Target sequence (P34981 whole entry, looked up): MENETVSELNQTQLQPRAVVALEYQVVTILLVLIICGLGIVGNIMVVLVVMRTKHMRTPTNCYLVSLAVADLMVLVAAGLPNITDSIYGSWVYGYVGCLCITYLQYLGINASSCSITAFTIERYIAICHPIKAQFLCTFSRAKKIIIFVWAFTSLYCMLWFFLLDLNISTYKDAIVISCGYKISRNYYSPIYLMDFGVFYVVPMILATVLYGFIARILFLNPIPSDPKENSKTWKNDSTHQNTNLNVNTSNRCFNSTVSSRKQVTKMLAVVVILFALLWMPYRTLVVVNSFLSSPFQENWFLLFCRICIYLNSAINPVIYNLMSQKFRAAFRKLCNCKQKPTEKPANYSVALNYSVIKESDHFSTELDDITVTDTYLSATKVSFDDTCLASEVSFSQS
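TRHR-expressing cells, plated overnight in medium with 10% serum, were loaded with fluo-8 calcium dye at room temperature. After a 10 s baseline, library compound was pin-added and calcium release was recorded kinetically (ex 480/em 530) as agonist response.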
TRHR enhancer = allosteric enhancers of human TRH receptor; enhancement, % at 2 µM; actives 0.66% (n = 360,000); AID 493056; P34981; TRHR cells, fluo-8 calcium fluorescence, EC20 TRH enhancement; in the data active = enhancement above about 30%; note: 0% is about no effect
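Enhancer read-out: after compound pinning and an initial kinetic agonist-mode read, an EC20 of TRH (10 nM final) was injected and fluo-8 calcium signal (Ex 480/Em 530) followed at 1 s/cycle for 100 cycles in TRHR-expressing cells.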
D1 antag = antagonists of human D1 dopamine receptor; HEK293 TREx D1 cells, calcium flux, dopamine EC80; active compounds read low; activity change, negative = inhibition, % at 10 µM; actives 3.2% (n = 360,000); in the data active = activity change below about -30%; note: % is set by controls: 0 for no effect and ±100 for the full control effect
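Tetracycline-induced HEK293 T-REx cells with force-coupled D1 receptor were loaded with a no-wash calcium dye. Compound was added after a 10 s baseline and read kinetically for 180 s; EC80 dopamine was then added and calcium flux followed another 180 s.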
D1 ag = agonists of human D1 dopamine receptor; P21728; HEK293 T-REx D1 cells, calcium flux, agonist mode; activation, % at 2 µM; actives 1% (n = 360,000); AID 504660; note: 0% is about no effect
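Tetracycline-induced HEK293 TREx D1 cells, force-coupled to calcium signalling, were dye-loaded with a no-wash calcium kit. Compound was pin-added after a 10 s baseline. Fluorescence was read kinetically at 1 cycle/s for 180 s, with calcium rises flagged as agonism.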
D1 potentiator = human D1 dopamine receptor positive modulation; P21728; HEK293 TREx D1 cells, calcium flux, dopamine EC20 potentiation; potentiation, % at 10 µM; actives 0.036% (n = 360,000); AID 504651; in the data active = potentiation above about 30%; note: 0% is about no effect
LDHA inh = LDHA (human) enzyme inhibition. P00338. purified LDHA, NADH/diaphorase-resazurin fluorescence; active compounds read low. activity change, % (values are at about 110 or 230 µM). actives 0.15% (n = 480,000); in the data active = activity change below about -30%;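 note: plate controls were DMSO wells for no effect and wells without enzyme for full effect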
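LDH5 2 nM; NADH 0.06 mM, pyruvate 0.2 mM; 200 mM Tris pH 7.4, EDTA, Tween-20; 5 min RT. Detection: diaphorase 0.133 mg/mL + resazurin 37 µM, fluorescence ex540/em590 at 0 and 20 min; normalized to enzyme-free and DMSO wells.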
* marks the source's active call; other numbers are inactive results; . = not tested or not shown; ! = not active in a repeat. Cut-off read from the data, not from the text of the source, unless noted: active = activation above about 30%; inactive = the rest.

SMILES	TRHR agonist	TRHR enhancer	D1 antag	D1 ag	D1 potentiator	LDHA inh
CC(C(=O)Nc1ccc([N+](=O)[O-])cc1)N1CCN(C/C=C/c2ccccc2)CC1 (stereo unspecified)	2.2	0.9	-45.3*	26.1	-14.2	2.5
O=[N+]([O-])c1ccccc1S(=O)(=O)NCc1ccc(F)cc1	-0.4	9.9	-2.3	1.4	2.4	-6.5
COc1c(C)cc(Br)cc1C(=O)Nc1sc2c(c1C(N)=O)CCC(C)C2 (stereo unspecified)	.	.	.	.	.	14.9
NCCCS(N)(=O)=O	.	.	.	.	.	0.4
CCOc1cc(/C=C2\SC(=S)N(NS(=O)(=O)c3ccc(C)cc3)C2=O)ccc1O	.	.	.	.	.	2.6
COc1ccc(C(CCNCc2ccc(N(C)C)cc2)c2ccccc2)cc1 (stereo unspecified)	1.3	5.6	4.2	28.5	-0.5	-3.2
CC(C)n1c(-c2ccc(N(C)C)cc2)nc2ccccc21	0.4	3.6	-42.6*	3.5	-11.9	-3.2
C[C@H](NC(=O)Cn1ccc2cc(OCc3ccccc3)ccc21)C(=O)O	.	.	.	.	.	-6.0
Cc1cc(Cl)ccc1Oc1ncc(-c2ccc(Cl)cc2)cn1	0.2	-3.0	-65.7*	6.9	7.3	-4.6
CCC(C)(C)C1CCc2c(sc(NC(=O)C3c4ccccc4Oc4ccccc43)c2C(N)=O)C1 (stereo unspecified)	-1.0	43.1*	-1.2	2.8	-4.8	2.8
Cc1ccc(S(=O)(=O)N2CCOCC2)cc1NC(=O)CNCc1ccc(Cl)cc1Cl	.	.	.	.	.	-4.2
CCN1C(=O)C(CC(=O)Nc2ccc(OC)cc2)N(CCCN2CCN(c3ccc(F)cc3)CC2)C1=S (stereo unspecified)	1.5	0.2	-43.1*	10.7	-6.4	1.1
CCNC(=S)NNC(=O)c1cc(-c2cccc(OC)c2)nc2ccccc12	-0.7	-8.6	-2.0	2.1	-3.3	-3.8
COc1ccc(CCN2C(=O)CSC2=Nc2ccc(C(C)C)cc2)cc1OC	1.1	-0.8	-43.4*	5.0	-2.4	4.8
CC(=O)NC1=NN(C(C)=O)C(C)(c2cccs2)S1 (stereo unspecified)	-0.1	-1.9	-4.0	1.1	8.9	-2.0
COc1ccc2c(c1OC)C(=O)N1c3ccccc3SC21 (stereo unspecified)	0.1	39.5*	-4.1	0.8	1.6	-1.2
COc1ccc2c(C)c(CC(=O)Nc3ccc(Cn4cncn4)cc3)c(=O)oc2c1	.	.	.	.	.	0.9
Cc1ccc(-c2cc(C(=O)N/N=C/c3ccc([N+](=O)[O-])o3)c3ccccc3n2)o1	-0.4	7.1	27.2	-0.9	4.8	2.1
COc1ccc(Cn2c(CO)cnc2SCC(=O)NCc2ccc(F)cc2)cc1	.	.	.	.	.	13.8
Cc1cc(-c2nnc3n2N=C(c2ccc(-c4ccccc4)cc2)CS3)n[nH]1	-0.5	-6.5	0.8	62.6*	-3.7	-13.4
N#Cc1c(C(F)(F)F)cc(-c2cccs2)nc1SCC(=O)Nc1cccc(Cl)c1	28.1	13.5	14.2	47.2*	-4.2	-17.0
Cc1ccccc1C(=O)N=c1ccn(-c2nc3ccccc3nc2NS(=O)(=O)c2ccc(F)cc2)cc1	11.9	-2.6	-24.8	70.0*	-6.0	-8.8
C/C(=N\NC(=O)c1c(Br)c(C)nn1C)c1ccc(NC(=O)c2ccoc2C)cc1	0.2	-6.4	10.5	0.5	-3.9	0.0
Cn1c(=O)c2sccc2n(CC(=O)NCC2CCCO2)c1=O (stereo unspecified)	.	.	.	.	.	-40.6*
CC(C)c1cccc(C(C)C)c1NS(=O)(=O)c1cccs1	-1.5	0.4	-31.4*	5.4	1.1	-3.0
SMILES	TRHR agonist	TRHR enhancer	D1 antag	D1 ag	D1 potentiator	LDHA inh
CCN(CC)c1nc2c(S(=O)(=O)c3cccc(Cl)c3)nnn2c2ccsc12	0.6	-19.7	-40.4*	4.0	-6.0	0.1
N#CNC(=Nc1cccc(F)c1)SCc1cccc(F)c1	2.4	-4.1	-31.6*	23.1	-5.8	-4.4
CC(=O)c1ccccc1NC(=O)CSC1=Nc2ccccc2C2CC=NN12 (stereo unspecified)	.	.	.	.	.	-2.3
O=C(CCN1CCN(c2ccccc2)CC1)N/N=C/c1ccc([N+](=O)[O-])o1	0.4	3.2	-43.4*	-4.3	-7.7	12.4
O=C(O)c1ccccc1C(=O)c1cccc2ccccc12	0.1	6.6	-36.6*	-0.4	-10.1	-2.1
COc1ccc(-c2[nH]c(-c3ccc(Cl)cc3)nc2SCC(=O)Nc2nccs2)cc1	0.0	-8.4	-31.7*	0.4	-5.5	-8.0
Cc1ccc(CNc2oc(-c3ccco3)nc2C#N)cc1	2.2	-9.5	-37.1*	2.2	-6.7	-13.1
CCn1c(COc2cccc(C)c2)nc2ccccc21	-0.6	-3.3	-31.8*!	6.7	-5.8	-0.6
CCCNS(=O)(=O)c1ccc(OCC(=O)NCc2cccnc2)cc1	.	.	.	.	.	0.7
CC(Sc1ncnc2sc(-c3ccccc3)cc12)C(=O)N1CCNC1=O (stereo unspecified)	-0.3	0.0	-40.7*	12.9	-1.1	-4.2
Cc1ccc(S(=O)(=O)N(CC(O)Cn2cnc3ccccc32)c2cccc(C)c2)cc1 (stereo unspecified)	.	.	.	.	.	10.1
Cc1ccc(CC(CC(=O)O)C(=O)Nc2ccc(Cl)cc2)cc1 (stereo unspecified)	-0.3	-6.6	-2.5	6.8	-5.2	-8.0
CCOC(=O)N1CCC(Nc2c(N3CCN(c4cc(Cl)ccc4C)CC3)c(=O)c2=O)CC1	-0.4	-0.6	-30.4*	2.0	.	-1.1
O=C1C(C=NCCN2CCOCC2)=C(O)c2ccccc21	0.4	4.2	6.9	5.5	-0.8	1.1
CCOc1ccc(S(=O)(=O)N2CCCC(C(=O)NCc3cccnc3)C2)cc1 (stereo unspecified)	-0.4	-2.1	-31.2*	0.6	-8.8	1.6
CCOC(=O)c1c(NC(=O)C2c3ccccc3Oc3ccccc32)sc(C)c1C	0.9	0.5	7.1	1.3	-2.8	-2.5
COc1ccccc1NS(=O)(=O)c1cccc(C(=O)N/N=C/c2c(CO)cnc(C)c2O)c1	15.9	-3.3	-30.5*	12.6	-7.0	3.3
COc1ccccc1NC(=O)COC(=O)c1cc(C)nc2ccccc12	-0.2	-1.2	2.4	-0.2	-7.8	-4.0
Cc1cccc(NC(=O)c2sc3nc4c(cc3c2N)CN(Cc2ccccc2)CC4)c1	0.0	2.0	0.4	3.1	-1.5	-5.3
CC(=O)Nc1cccc(C(C)NC(=O)Nc2cccc(C(F)(F)F)c2)c1 (stereo unspecified)	.	.	.	.	.	2.7
Cc1noc(/C=C/c2cccnc2)c1[N+](=O)[O-]	0.5	-4.3	2.2	3.7	-9.2	-2.5
COc1ccc(C2=NN(c3nc(C(=O)O)cs3)C(O)(C(F)(F)F)C2)c(OC)c1 (stereo unspecified)	0.1	1.7	2.3	-0.3	1.4	-63.5*
O=C(CSc1nc2ccccc2s1)c1cccc(C(F)(F)F)c1	.	.	.	.	.	8.2
